Results published in PubChem BioAssay (EPA / NIEHS).
Calls of active or inactive are those of the source. The calls were made as follows: active = hit-call score of the fitted dose curve at least 0.9, where 1 is the maximum; inactive = score below 0.9.

Key:
[1] = read-out: Tumor necrosis factor receptor superfamily member 6 (Homo sapiens) (UniProt P25445); assay: LTEA_HepaRG_FAS: Life Technologies and Expression Analysis (LTEA) Assay for Fas cell surface death receptor (FAS) using HepaRG (AID 2283447); conditions: mRNA level, 48 h; actives raise or lower the signal
Outline: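 Differentiated human HepaRG cells, pre-cultured 48 h, were exposed in duplicate for 48 h to 8-point half-log concentrations (top 100 uM, 0.5% DMSO) in serum-free induction medium; FAS mRNA measured by qRT-PCR, normalized to ACTB/GAPDH/POLR2A, bidirectional fit versus DMSO.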

[2] = read-out: Fatty acid synthase (Homo sapiens) (UniProt P49327); assay: LTEA_HepaRG_FASN: Life Technologies and Expression Analysis (LTEA) Assay for Fatty Acid Synthase (FASN) using HepaRG (AID 2283448); conditions: mRNA level, 48 h; actives raise or lower the signal
Outline: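 HepaRG, 48 h exposure, 8-pt half-log series top 100 uM, 0.5% DMSO vehicle, duplicates. Readout: FASN transcript by Fluidigm qRT-PCR; housekeeping-normalized; bidirectional curve fit vs DMSO baseline.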

[3] = read-out: Cyclin D2 (CCND2), CCND2 (gene 894); assay: LTEA_HepaRG_CCND2: Life Technologies and Expression Analysis (LTEA) Assay for Cyclin D2 (CCND2) using HepaRG (AID 2283449); conditions: mRNA level, 48 h; actives raise or lower the signal;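 also: CCND2 transcript measured by TaqMan qRT-PCR and normalised to three housekeeping genes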
Outline: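 In this HepaRG study, an eight-point concentration series (max 100 uM, 0.5% DMSO) is applied for 48 h. CCND2 mRNA change is derived by qRT-PCR normalised to ACTB, GAPDH and POLR2A.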

[4] = read-out: Cyclin Dependent Kinase Inhibitor 1A (CDKN1A), CDKN1A (gene 1026); assay: LTEA_HepaRG_CDKN1A: Life Technologies and Expression Analysis (LTEA) Assay for Cyclin Dependent Kinase Inhibitor 1A (CDKN1A) using HepaRG (AID 2283450); conditions: mRNA level, 48 h; actives raise or lower the signal
Outline: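 Read-out is CDKN1A mRNA by TaqMan qRT-PCR, normalized to three housekeeping genes and fitted in both directions against the DMSO baseline. Human HepaRG cells were treated 48 h with test chemicals up to 100 uM in half-log steps, 0.5% DMSO.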

[5] = read-out: Cyclin D1 (CCND1), CCND1 (gene 595); assay: LTEA_HepaRG_CCND1: Life Technologies and Expression Analysis (LTEA) Assay for Cyclin D1 (CCND1) using HepaRG (AID 2283451); conditions: mRNA level, 48 h; actives raise or lower the signal;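 as to AC50: TaqMan qRT-PCR transcript level normalised to ACTB GAPDH and POLR2A housekeeping genes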
Outline: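 HepaRG plated 48 h, medium switched to serum-free induction medium, chemicals added in duplicate (top 100 uM, half-log steps, 0.5% DMSO) for 48 h, cells lysed, RNA measured by TaqMan qRT-PCR.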

[6] = read-out: catalase (CAT), CAT (gene 847); assay: LTEA_HepaRG_CAT: Life Technologies and Expression Analysis (LTEA) Assay for catalase (CAT) using HepaRG (AID 2283452); conditions: mRNA level, 48 h; actives raise or lower the signal;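 as to AC50: TaqMan qRT-PCR signal normalized to ACTB GAPDH and POLR2A housekeeping genes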
Outline: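 Differentiated HepaRG cells in serum-free induction medium were dosed 48 h in duplicate, eight half-log concentrations from 100 uM in 0.5% DMSO. Transcript measured by TaqMan qRT-PCR, normalised to ACTB/GAPDH/POLR2A, fitted bidirectionally against DMSO.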

[7] = read-out: flavin-containing dimethylaniline monooxygenases 3 (FMO3), FMO3 (gene 2328); assay: LTEA_HepaRG_FMO3: Life Technologies and Expression Analysis (LTEA) Assay for flavin-containing dimethylaniline monooxygenases 3 (FMO3) using HepaRG (AID 2283453); conditions: mRNA level, 48 h; actives raise or lower the signal;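 as to AC50: FMO3 transcript by TaqMan qRT-PCR normalized to ACTB GAPDH and POLR2A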
Outline: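 Eight-point concentration-response in serum-free HepaRG cultures (top 100 uM, 0.5% DMSO, 48 h). Read-out: FMO3 mRNA level normalized to three endogenous control genes, fitted bidirectionally versus vehicle.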

[8] = read-out: Cytochrome P450 (CYP1A1), CYP1A1 (gene 1543); assay: LTEA_HepaRG_CYP1A1: Life Technologies and Expression Analysis (LTEA) Assay for Cytochrome P450 (CYP1A1) using HepaRG (AID 2283454); conditions: mRNA level, 48 h; actives raise or lower the signal
Outline: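 HepaRG, 48 h post-plating switched to serum-free induction medium; 8-pt conc-response (top 100 uM, half-log, 0.5% DMSO), duplicates, 48 h. Lysis in RLT, TaqMan qRT-PCR for CYP1A1; gain or loss vs DMSO.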

[9] = read-out: CFLAR gene, CFLAR (gene 8837); assay: LTEA_HepaRG_CFLAR: Life Technologies and Expression Analysis (LTEA) Assay for CFLAR gene using HepaRG (AID 2283455); conditions: mRNA level, 48 h; actives raise or lower the signal
Outline: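 Gain- or loss-of-signal changes in CFLAR transcript were fitted bidirectionally relative to 0.5% DMSO. Cells (HepaRG, duplicate wells) were dosed for 48 h across eight half-log concentrations topping at 100 uM; quantitation by TaqMan qRT-PCR.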

[10] = read-out: Forkhead box O1 (FOXO1), FOXO1 (gene 2308); assay: LTEA_HepaRG_FOXO1: Life Technologies and Expression Analysis (LTEA) Assay for Forkhead box O1 (FOXO1) using HepaRG (AID 2283456); conditions: mRNA level, 48 h; actives raise or lower the signal
Outline: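 Using one lot of HepaRG hepatic cells kept in 0.5% DMSO, the team applied test chemicals in duplicate, half-log dilutions from 100 uM, for 48 h. Expression, normalised to ACTB/GAPDH/POLR2A, was compared with vehicle in either direction.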

[11] = read-out: growth arrest and DNA damage 45 (GADD45A), GADD45A (gene 1647); assay: LTEA_HepaRG_GADD45A: Life Technologies and Expression Analysis (LTEA) Assay for growth arrest and DNA damage 45 (GADD45A) using HepaRG (AID 2283458); conditions: mRNA level, 48 h; actives raise or lower the signal
Outline: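 HepaRG, 48 h exposure, 8 conc. (top 100 uM, half-log steps), 0.5% DMSO vehicle, duplicates. Read-out: qRT-PCR mRNA level, housekeeping-normalized (ACTB/GAPDH/POLR2A). Curves fit bidirectionally vs DMSO baseline.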

[12] = read-out: Forkhead box O3 (FOXO3), FOXO3 (gene 2309); assay: LTEA_HepaRG_FOXO3: Life Technologies and Expression Analysis (LTEA) Assay for Forkhead box O3 (FOXO3) using HepaRG (AID 2283459); conditions: mRNA level, 48 h; actives raise or lower the signal
Outline: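 Gene-expression endpoint: FOXO3 transcript level by qRT-PCR in HepaRG cultures treated 48 h with chemicals up to 100 uM (half-log, 0.5% DMSO vehicle).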

[13] = read-out: ABC Transporter (ABCB1), ABCB1 (gene 5243); assay: LTEA_HepaRG_ABCB1: Life Technologies and Expression Analysis (LTEA) Assay for ABC Transporter (ABCB1) using HepaRG (AID 2283460); conditions: mRNA level, 48 h; actives raise or lower the signal
Outline: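 Human liver HepaRG line treated 48 h with up to 100 uM compound (eight half-log points, 0.5% DMSO); ABCB1 mRNA change fitted bidirectionally against DMSO controls.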

[14] = read-out: ABC Transporter (ABCC3), ABCC3 (gene 8714); assay: LTEA_HepaRG_ABCC3: Life Technologies and Expression Analysis (LTEA) Assay for ABC Transporter (ABCC3) using HepaRG (AID 2283462); conditions: mRNA level, 48 h; actives raise or lower the signal
Outline: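 Human HepaRG, 48 h dosing, 8-pt half-log series from 100 uM, 0.5% DMSO vehicle, duplicates. ABCC3 mRNA by TaqMan qRT-PCR, housekeeping-normalized; bidirectional curve fit vs DMSO.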

[15] = read-out: ABC Transporter (ABCB11), ABCB11 (gene 8647); assay: LTEA_HepaRG_ABCB11: Life Technologies and Expression Analysis (LTEA) Assay for ABC Transporter (ABCB11) using HepaRG (AID 2283463); conditions: mRNA level, 48 h; actives raise or lower the signal
Outline: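 Using HepaRG cultures held in 0.5% DMSO, chemicals were tested at half-log dilutions from 100 uM for 48 h. Induction or suppression of ABCB11 mRNA, normalized to ACTB, GAPDH and POLR2A, was fitted bidirectionally against vehicle.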

[16] = read-out: ABC Transporter (ABCC2), ABCC2 (gene 1244); assay: LTEA_HepaRG_ABCC2: Life Technologies and Expression Analysis (LTEA) Assay for ABC Transporter (ABCC2) using HepaRG (AID 2283464); conditions: mRNA level, 48 h; actives raise or lower the signal
Outline: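 HepaRG, 48 h post-plating; serum-free induction medium; cpd 8-pt, 100 uM top, half-log, 0.5% DMSO, duplicate, 48 h. Readout: ABCC2 mRNA by qRT-PCR, norm. ACTB/GAPDH/POLR2A. Bidirectional fit vs DMSO baseline.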

[17] = read-out: Broad substrate specificity ATP-binding cassette transporter ABCG2 (Homo sapiens) (UniProt Q9UNQ0); assay: LTEA_HepaRG_ABCG2: Life Technologies and Expression Analysis (LTEA) Assay for ABC Transporter (ABCG2) using HepaRG (AID 2283465); conditions: mRNA level, 48 h; actives raise or lower the signal
Outline: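 Gene expression of ABCG2 in HepaRG liver cells is quantified by qRT-PCR following 48 h exposure across an eight-point series topping at 100 uM. Values come from bidirectional fitting relative to DMSO vehicle.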

[18] = read-out: ATP-citrate lyase (ACLY), ACLY (gene 47); assay: LTEA_HepaRG_ACLY: Life Technologies and Expression Analysis (LTEA) Assay for ATP-citrate lyase (ACLY) using HepaRG (AID 2283466); conditions: mRNA level, 48 h; actives raise or lower the signal
Outline: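 ACLY expression changes in human HepaRG liver cells are quantified by qRT-PCR after 48 h exposure to test chemicals (maximum 100 uM, half-log steps). Values are fitted in both directions relative to 0.5% DMSO vehicle.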

[19] = read-out: growth arrest and DNA damage 45 (GADD45B), GADD45B (gene 4616); assay: LTEA_HepaRG_GADD45B: Life Technologies and Expression Analysis (LTEA) Assay for growth arrest and DNA damage 45 (GADD45B) using HepaRG (AID 2283461); conditions: mRNA level, 48 h; actives raise or lower the signal
Outline: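 HepaRG, ~100,000 cells/well, 48 h plating; serum-free induction medium; cpd 100 uM top, half-log x8, 0.5% DMSO, duplicate, 48 h; lysis in RLT, RNA isolation, qRT-PCR; norm ACTB/GAPDH/POLR2A; bidirectional fit vs DMSO.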

[20] = CEETOX_H295R_TESTO: CeeTox H295R High-throughput Steroidogenesis Assay for Testosterone (TESTO) (AID 2283457); conditions: actives raise or lower the signal;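 also: cells exposed to chemicals for 48 h before medium collection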
Outline: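 H295R, passage ≤10, 48 h dosing; media extracted with MTBE → HPLC-MS/MS for testosterone; 7-pt standard curve sets LLOQ/ULOQ; bidirectional fit vs DMSO; MTT viability same wells.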

Measured: AC50

Sequence of Broad substrate specificity ATP-binding cassette transporter ABCG2 (Homo sapiens) (Q9UNQ0 whole entry, looked up): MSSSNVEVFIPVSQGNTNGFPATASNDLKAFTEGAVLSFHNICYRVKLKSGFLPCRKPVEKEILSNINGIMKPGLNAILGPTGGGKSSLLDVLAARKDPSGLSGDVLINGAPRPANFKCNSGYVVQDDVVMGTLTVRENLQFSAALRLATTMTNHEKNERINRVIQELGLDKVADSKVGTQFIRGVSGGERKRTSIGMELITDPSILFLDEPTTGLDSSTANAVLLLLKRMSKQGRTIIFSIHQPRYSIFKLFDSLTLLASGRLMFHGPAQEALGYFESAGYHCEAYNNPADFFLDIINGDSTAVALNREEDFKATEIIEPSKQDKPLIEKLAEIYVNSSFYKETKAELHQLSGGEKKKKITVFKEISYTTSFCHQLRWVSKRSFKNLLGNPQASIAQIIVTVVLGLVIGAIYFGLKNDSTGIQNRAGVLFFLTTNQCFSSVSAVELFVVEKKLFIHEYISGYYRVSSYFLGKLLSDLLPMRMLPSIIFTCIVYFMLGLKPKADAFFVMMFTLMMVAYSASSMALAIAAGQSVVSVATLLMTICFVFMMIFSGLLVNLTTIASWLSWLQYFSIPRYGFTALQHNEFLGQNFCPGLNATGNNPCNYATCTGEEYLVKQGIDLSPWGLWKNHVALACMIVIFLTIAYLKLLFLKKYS
Sequence of Fatty acid synthase (Homo sapiens) (P49327 whole entry, looked up): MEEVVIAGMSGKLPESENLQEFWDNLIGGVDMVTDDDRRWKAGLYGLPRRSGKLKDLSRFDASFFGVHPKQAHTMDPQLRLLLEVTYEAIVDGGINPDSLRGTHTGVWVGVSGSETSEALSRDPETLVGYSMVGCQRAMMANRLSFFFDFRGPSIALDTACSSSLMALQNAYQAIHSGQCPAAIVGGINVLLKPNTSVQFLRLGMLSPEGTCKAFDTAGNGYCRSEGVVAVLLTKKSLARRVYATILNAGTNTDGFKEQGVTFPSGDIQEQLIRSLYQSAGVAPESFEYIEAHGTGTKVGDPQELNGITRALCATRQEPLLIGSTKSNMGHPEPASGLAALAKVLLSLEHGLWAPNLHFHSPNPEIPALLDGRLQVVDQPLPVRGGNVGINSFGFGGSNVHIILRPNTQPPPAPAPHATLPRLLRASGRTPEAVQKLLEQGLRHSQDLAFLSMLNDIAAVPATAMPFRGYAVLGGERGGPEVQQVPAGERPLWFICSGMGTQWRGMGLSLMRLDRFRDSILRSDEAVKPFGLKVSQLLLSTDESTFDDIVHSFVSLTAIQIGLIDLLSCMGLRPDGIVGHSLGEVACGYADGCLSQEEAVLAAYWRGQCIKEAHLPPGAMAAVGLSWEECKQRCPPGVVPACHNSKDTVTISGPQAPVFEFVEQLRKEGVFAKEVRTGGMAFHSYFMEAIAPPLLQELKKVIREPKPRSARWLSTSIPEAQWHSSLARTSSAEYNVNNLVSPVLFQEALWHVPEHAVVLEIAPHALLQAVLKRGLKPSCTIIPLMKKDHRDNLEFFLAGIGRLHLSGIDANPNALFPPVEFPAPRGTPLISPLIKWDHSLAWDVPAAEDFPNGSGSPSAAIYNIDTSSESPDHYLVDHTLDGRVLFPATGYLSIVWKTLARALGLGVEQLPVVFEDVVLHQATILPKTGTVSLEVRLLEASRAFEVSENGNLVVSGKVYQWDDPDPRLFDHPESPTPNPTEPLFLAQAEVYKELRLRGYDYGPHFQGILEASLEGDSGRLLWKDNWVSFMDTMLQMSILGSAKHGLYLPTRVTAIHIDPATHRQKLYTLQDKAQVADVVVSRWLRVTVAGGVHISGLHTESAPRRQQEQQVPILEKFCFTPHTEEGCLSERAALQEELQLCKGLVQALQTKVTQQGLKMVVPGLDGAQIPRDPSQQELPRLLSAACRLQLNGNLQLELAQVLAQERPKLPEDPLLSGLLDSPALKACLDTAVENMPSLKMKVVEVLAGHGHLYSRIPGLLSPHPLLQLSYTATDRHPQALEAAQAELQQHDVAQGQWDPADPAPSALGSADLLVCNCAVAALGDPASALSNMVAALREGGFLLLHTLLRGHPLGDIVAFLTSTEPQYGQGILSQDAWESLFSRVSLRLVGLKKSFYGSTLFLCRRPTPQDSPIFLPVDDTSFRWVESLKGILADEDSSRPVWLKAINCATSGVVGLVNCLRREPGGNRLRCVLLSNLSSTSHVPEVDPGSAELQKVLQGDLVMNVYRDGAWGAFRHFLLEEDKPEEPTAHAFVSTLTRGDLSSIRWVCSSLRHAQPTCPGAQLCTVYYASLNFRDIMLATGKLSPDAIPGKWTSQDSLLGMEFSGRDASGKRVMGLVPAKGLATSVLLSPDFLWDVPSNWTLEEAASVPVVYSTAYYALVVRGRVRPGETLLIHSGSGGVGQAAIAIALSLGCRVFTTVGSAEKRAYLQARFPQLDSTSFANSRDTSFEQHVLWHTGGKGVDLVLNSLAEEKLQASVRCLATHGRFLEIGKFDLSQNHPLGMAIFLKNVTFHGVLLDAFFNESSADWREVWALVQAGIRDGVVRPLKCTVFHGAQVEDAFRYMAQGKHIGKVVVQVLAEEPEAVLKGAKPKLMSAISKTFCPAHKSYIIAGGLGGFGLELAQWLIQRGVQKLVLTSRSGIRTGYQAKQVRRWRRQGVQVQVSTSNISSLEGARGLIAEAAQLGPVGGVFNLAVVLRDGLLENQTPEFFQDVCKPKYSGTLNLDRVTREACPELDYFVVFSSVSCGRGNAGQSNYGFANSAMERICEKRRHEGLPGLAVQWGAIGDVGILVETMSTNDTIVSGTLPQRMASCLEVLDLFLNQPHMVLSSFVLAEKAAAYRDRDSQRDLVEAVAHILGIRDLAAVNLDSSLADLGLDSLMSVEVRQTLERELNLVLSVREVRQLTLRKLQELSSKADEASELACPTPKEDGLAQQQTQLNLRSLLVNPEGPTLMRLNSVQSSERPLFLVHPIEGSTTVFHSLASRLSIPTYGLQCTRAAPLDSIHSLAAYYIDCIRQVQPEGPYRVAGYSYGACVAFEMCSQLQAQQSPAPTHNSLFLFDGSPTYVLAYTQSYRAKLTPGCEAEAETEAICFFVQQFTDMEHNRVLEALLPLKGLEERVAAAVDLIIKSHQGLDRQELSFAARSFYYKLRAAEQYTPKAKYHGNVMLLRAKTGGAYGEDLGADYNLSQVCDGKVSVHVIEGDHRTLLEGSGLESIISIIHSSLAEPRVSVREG

CCc1cnc(C2=NC(C)(C(C)C)C(=O)N2)c(C(=O)O)c1 (centres undefined)
not listed: [19] | [20]
inactive: all other assays above

COP(=O)(NC(C)=O)SC (centres undefined)
not listed: [3] | [20]
inactive: all other assays above

Nc1nc(N)nc(NC2CC2)n1
active: [8] 50 µM
not listed: [19] | [20]
inactive: all other assays above

CCOP(=S)(OCC)Oc1ccc([N+](=O)[O-])cc1
active: [8] 15.4 µM
not listed: [2] | [19] | [20]
inactive: all other assays above

FC(F)C(F)(F)OCC(Cn1cncn1)c1ccc(Cl)cc1Cl (centres undefined)
inactive: [12] | [13]
active: [1] 72.2 µM | [2] 81.5 µM | [4] 33.6 µM | [5] 97.3 µM | [6] 49.8 µM | [7] 35.6 µM | [8] 3.17 µM | [9] 78.4 µM | [10] 75.3 µM | [11] 74.2 µM | [14] 21.1 µM | [15] 36.6 µM | [16] 75.9 µM | [17] 15 µM | [18] 12.2 µM

COc1cccc(C(=O)NN(C(=O)c2cc(C)cc(C)c2)C(C)(C)C)c1C
active: [8] 50 µM | [13] 4.33 µM | [15] 19.5 µM | [16] 8.52 µM | [17] 16.7 µM
not listed: [19] | [20]
inactive: all other assays above

CCOP(=O)(NC(C)C)Oc1ccc(SC)c(C)c1 (centres undefined)
active: [8] 50 µM | [20] 26.2 µM | [15] 5.28 µM
not listed: [3] | [19]
inactive: all other assays above
